# “And” between values parts separate entries of the source, which are not always exact repeats. Equal entries are not always repeated. The panel holds about 83,000 compounds, 20% with a hit somewhere; the sample as a whole holds those more often.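 Method: cells in 96-well plates; compound added at one concentration; 48 h incubation; percent growth measured; values under 10 scored active.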 Unmarked numbers belong to inactive results. The source made the active and inactive calls.
# Assays:
# Assay in all cases: NCI-60 one-dose screen, 48 h (100 = growth as untreated, 0 = no growth, -100 = all killed)
# Details in all cases: 10 µM unless noted
# [1] = system: T-47D breast
# [2] = system: BT-549 breast
# [3] = system: MDA-MB-435 melanoma
# [4] = system: SW-620 colon
# [5] = system: MCF7 breast
# [6] = system: HCT-116 colon
# [7] = system: HCC-2998 colon
# [8] = system: KM12 colon
Compound,growth [1],growth [2],growth [3],growth [4],growth [5],growth [6],growth [7],growth [8]
O=S(=O)(O)c1ccc(N=Nc2ccc(N=Nc3cccc4ccccc34)c(S(=O)(=O)O)c2)cc1,81.3%,108%,108%,96.2%,78.1%,102%,108%,104%
N#C/C(=C\c1ccc(Br)cc1)n1nnc2c(F)cccc21,14.2%,12%,-26.8% (active),-22.1% (active),12.7%,-27.5% (active),-38.4% (active),4.37% (active)
O=C(NNc1ccccc1)c1ccccc1,56.5% and 36.8%,105% and 72.2%,69.4%,57.1% and 45.7%,82.9% and 90.4%,79.6% and 68.5%,85.6%,33.5%
O=C(/C=C/c1ccc([N+](=O)[O-])cc1)c1ccccc1,60.2%,93.6%,89.3%,72.1%,20.2%,17%,102%,57%
COc1cc(/C=C/C(=O)c2ccc(NC(=O)CSc3nnc(-c4cc(-c5ccccc5)nc5ccccc45)n3-c3ccccc3)cc2)cc(OC)c1OC,73%,90.7%,92.2%,90.5%,74.3%,79%,88.3%,63.5%
COC(=O)c1nc(-c2ccccc2)oc1S(=O)(=O)N(C)CCO,44.5%,72.5%,60.9%,40.4%,47.8%,46.7%,99.4%,89.4%
CN1CCN(c2ccc(Nc3ncc(C(N)=O)c(NCCCNC(=O)C4CCC4)n3)cc2)CC1,107%,19.4%,66.9%,70.9%,48.9%,43.2%,85.6%,82.1%
COc1ccc(/C=C(\C#N)c2cc3ccccc3[nH]2)cc1,28.3%,40.9%,-32.6% (active),9.82% (active),13.3%,12.5%,39%,20.4%
COc1cccc(NC(=O)c2sc3nc(C)c(C(O)c4ccccc4)cc3c2N)c1 (stereo not given),35.3%,55.6%,5.31% (active),26.5%,17.9%,8.89% (active),9.98% (active),18%
N#Cc1c(-c2cccc(F)c2)cc(-c2cccnc2)[nH]c1=O,93.4%,98.3%,100%,110%,92.4%,103%,112%,103%
Cn1cc(-c2nc3c(F)cc4[nH]ncc4c3c3c2CCCC3)c(C(F)F)n1,50.8%,31.1%,27.1%,56.3%,46.5%,39.7%,90.6%,23.2%
O=C(CCCOc1ccc(Br)cc1)Nc1ncc(Cc2ccc(F)cc2)s1,58%,82%,-27.2% (active),58.2%,23.7%,36.6%,73.9%,36.2%
Cc1ccc(C(=O)Nc2nc3c(s2)CN(Cc2ccccc2)CC3)cn1,83.8%,94.9%,7.68% (active),69.8%,64%,80.7%,77.9%,49.6%
Cc1ccc(-c2nc3nc(-c4ccc(F)cc4)nc(N4CCCNCC4)c3o2)cc1,-63.8% (active),-76.9% (active),-95.7% (active),-84.6% (active),-72.4% (active),-87.2% (active),-89.3% (active),-86.3% (active)
O=C(Cc1ccc(F)cc1)c1ccccc1,112%,97.2%,106%,110%,103%,103%,106%,111%
CCN(CC)CCOc1ccc(/C(=C(\Cl)c2ccccc2)c2ccccc2)cc1,23.4% and 48.9%,43.4% and 92.6%,7.34% (active),-55% (active),16.2% and 27.4%,11.4% and 57.8%,35.7% and 98.3%,21.8% and 75.9%
O=C1c2cccc3cccc(c23)C(=O)N1N1C(=O)c2cccc3c(N4CCNCC4)ccc(c23)C1=O,93.6%,89.8%,99.9%,78.7%,29%,58.1%,79.4%,82.2%
NCCOCCOc1ccccc1,101%,106%,107%,102%,91.2%,99.4%,94.2%,105%
COc1ccccc1/C=C1\COc2ccc(O)cc2C1=O,82.8%,76.2%,14.9%,9.45% (active),12.8%,42%,113%,16.6%
Nc1nc(CSc2n[nH]c(N)n2)nc(Nc2ccccc2)n1,94.5%,95.7%,94.7%,99%,93.3%,105%,110%,98.4%
COC(=O)/C=C1/SC(=Nc2ccc([N+](=O)[O-])cc2)N(CCc2c[nH]c3ccccc23)C1=O,46.5%,60.8%,55.5%,47.3%,20.1%,21.8%,78.3%,66.4%
O=C1/C(=C/c2cn(-c3ccccc3)nc2-c2ccccc2)SC(=S)N1c1ccccc1,99.1%,98%,98.3%,99.8%,93.8%,102%,96.6%,101%
CN(C)C1CCN(C(=O)c2ccc(NC(=O)Nc3ccc(-c4nc(N5CCOCC5)c5cccn5n4)cc3)cc2)CC1,-36% (active),-7.28% (active),1.97% (active),9.03% (active),-4.03% (active),5.84% (active),3.23% (active),5.54% (active)
COc1nc(=O)n(C2C=CC(=O)O2)cc1F (stereo not given),41.7%,81.2%,79%,46.3%,31.9%,34.3%,133%,103%
Cn1cc(-c2csc(-c3cn(CCOC(N)=O)c4ccccc34)n2)c2cccnc21,45.8%,79.5%,8.15% (active),67.9%,58.2%,86.5%,90.4%,67%
Cc1ccc(S(=O)(=O)OC[C@@]2(C)CC[C@]3(C)CC[C@]4(C)C(=CC[C@@H]5[C@@]6(C)CCCNC(C)(C)[C@@H]6CC[C@]54C)[C@@H]3C2)cc1,-82.8% (active),76.5%,-89.9% (active),-81.9% (active),-61.6% (active),-80.6% (active),-92.3% (active),-91.7% (active)
N#CC1C(=O)c2ccccc2C1c1ccccc1 (stereo not given),96.5% and 99.9%,107%,104% and 102%,121% and 104%,102% and 99.5%,105% and 101%,111% and 115%,109% and 102%
COc1c(O)c(O)cc2c3c(oc12)CC(c1ccc2c(c1)OCO2)CC3=O (stereo not given),43.8%,56.2%,39.8%,38.7%,35.5%,32.1%,92.9%,66%
Nc1ncc(-c2ccc3ncnc(N4CCc5ccc(Cl)cc54)c3c2)cc1C(F)(F)F,12%,-2.6% (active),13.7%,34.8%,7.34% (active),23.3%,22.3%,13.4%
Nc1nc(N)c2c(n1)NC(c1ccc(Cl)cc1)CC(c1cccc(Nc3ccncc3)c1)=N2 (stereo not given),77.6%,110%,42.7%,30%,49.4%,21.9%,72.1%,63.7%

# Reference: PubChem BioAssay (NCI)
